# Laboratory results: article PMC4336329 (PLoS ONE, 2015)
# About 2,200 (0.71%) of roughly 310,000 compounds showed an effect of 50% or more. Effects have a minus sign here. The sample holds strong results, similar compounds and a random draw of the others, so the mix is not that of the screen.
# Biological target: human ether-à-go-go-related gene (hERG) potassium channel (human, UniProt Q12809)
# Experiment: primary screen, population patch clamp on CHO cells stably expressing hERG; higher = less effect of the substance
# Chain of human ether-à-go-go-related gene (hERG) potassium channel (Q12809 whole entry, looked up): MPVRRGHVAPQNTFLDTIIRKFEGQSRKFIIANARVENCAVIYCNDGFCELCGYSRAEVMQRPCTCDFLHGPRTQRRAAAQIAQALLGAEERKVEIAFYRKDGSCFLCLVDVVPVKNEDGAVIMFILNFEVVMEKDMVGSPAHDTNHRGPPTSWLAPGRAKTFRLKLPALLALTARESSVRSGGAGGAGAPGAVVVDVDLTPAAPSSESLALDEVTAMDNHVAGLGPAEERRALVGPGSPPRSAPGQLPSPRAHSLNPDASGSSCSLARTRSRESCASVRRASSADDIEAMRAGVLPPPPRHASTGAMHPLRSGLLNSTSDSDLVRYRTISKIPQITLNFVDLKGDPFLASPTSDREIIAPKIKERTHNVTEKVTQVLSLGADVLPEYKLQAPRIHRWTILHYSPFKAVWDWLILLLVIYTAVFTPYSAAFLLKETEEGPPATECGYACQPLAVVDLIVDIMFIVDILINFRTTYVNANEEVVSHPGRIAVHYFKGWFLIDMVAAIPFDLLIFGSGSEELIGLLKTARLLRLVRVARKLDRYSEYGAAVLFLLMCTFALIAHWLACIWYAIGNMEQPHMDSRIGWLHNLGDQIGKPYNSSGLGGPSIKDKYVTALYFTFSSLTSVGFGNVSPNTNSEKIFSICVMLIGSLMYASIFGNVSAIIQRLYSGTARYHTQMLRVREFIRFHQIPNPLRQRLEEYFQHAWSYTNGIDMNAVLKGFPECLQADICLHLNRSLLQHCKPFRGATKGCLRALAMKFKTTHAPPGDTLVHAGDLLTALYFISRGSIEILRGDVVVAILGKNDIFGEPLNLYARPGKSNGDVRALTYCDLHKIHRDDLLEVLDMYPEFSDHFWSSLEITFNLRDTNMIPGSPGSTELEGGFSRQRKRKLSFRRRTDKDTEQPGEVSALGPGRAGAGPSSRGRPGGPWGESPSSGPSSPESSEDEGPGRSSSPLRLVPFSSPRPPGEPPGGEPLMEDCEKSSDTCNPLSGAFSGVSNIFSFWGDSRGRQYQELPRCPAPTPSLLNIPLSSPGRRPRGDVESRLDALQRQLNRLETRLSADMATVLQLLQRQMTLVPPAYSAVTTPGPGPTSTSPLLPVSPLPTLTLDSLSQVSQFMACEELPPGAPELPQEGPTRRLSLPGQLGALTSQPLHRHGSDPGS
row,Structure (SMILES),"hERG current change (%, negative = inhibition) at 1uM"
1,O=C1C=C(NCc2ccco2)CC(c2ccc(Cl)cc2)C1 (centres unmarked),-34.8%
2,Cc1ccc(CN2CCC(C(=O)Nc3cccc(-c4cccc(F)c4)c3)CC2)o1,-28.7%
3,CCCn1c2c(c(=N)c3c1CCC3)CCC2.I,8.15%
4,Cc1cccc(NC(=S)N/N=C/c2ccc([N+](=O)[O-])s2)c1,11.2%
5,CN(C)C(C)(C)C#CCC(c1ccccc1)c1ccccc1.Cl,5.49%
6,CNc1nc(C)nc(-n2nc(C)cc2C)n1,9.5%
7,O=C1N(Cc2cccnc2)C[C@@H]2C[C@@H](c3cccc(OCc4ccccc4)c3)N3CCC[C@@]123,-17.8%
8,C[N+]1=C(/C=C/Nc2ccccc2)C(C)(C)c2ccccc21.[O-][Cl+3]([O-])([O-])[O-],-62.8%
9,CCc1ccc(NC(=O)CSCc2nc(N)nc(Nc3ccccc3CC)n2)cc1,10.9%
10,O=C(N/C(=C/c1ccc([N+](=O)[O-])cc1)C(=O)N1CCOCC1)c1ccco1,-34.6%
11,COC(=O)Cc1c(O)ccn(Cc2ccccc2OC)c1=O,10.5%
12,COc1cccc(CC2(CO)CCCN(Cc3ccccc3-c3ccco3)C2)c1 (centres unmarked),-55.6%
13,Cn1c(SCC(=O)Nc2ccc(F)cc2)nnc1-c1cccnc1,-2.78%
14,C/C(Cn1nc([N+](=O)[O-])cc1C)=N\NC(=O)COc1ccc(Cl)cc1Cl,-51.3%
15,COc1ccc(CCN(C)CC(O)COc2ccc(C(C)=O)cc2OC)cc1OC (centres unmarked),8.67%
16,COc1cccc(CNc2ccc([N+](=O)[O-])cc2C)c1,10.7%
17,CCN1CCCC1Cn1cnc2c([nH]c3cc(OC)ccc32)c1=O (centres unmarked),-53.5%
18,CCCCCc1nnc(NC(=O)C2=COCCO2)s1,6.91%
19,O=C(c1ccccc1)c1ccc(OCC(O)CN2CCN(S(=O)(=O)N3CCCCC3)CC2)cc1 (centres unmarked),-12.6%
20,CC(C)(C)CN1CCC(n2nccc2NC(=O)c2ccccc2Cl)CC1,4.68%
21,CC(=O)Nc1ccc(CN(C)CC2CCCN(CCc3cccc(C(F)(F)F)c3)C2)cc1 (centres unmarked),-18.4%
22,COc1ccc2[nH]c(=O)c(C(c3nnnn3C3CCCC3)N(C)C3CCCCC3)cc2c1 (centres unmarked),-3.8%

row,Structure (SMILES),"hERG current change (%, negative = inhibition) at 1uM"
1,COc1ccc(OCC(O)CNCCNc2nccc(C(F)(F)F)n2)cc1 (centres unmarked),-6.87%
2,O=C(c1ccco1)N1CCN(c2ncnc3c2[nH]c2ccc(Cl)cc23)CC1,-70.1%
3,CC1(C)CC(=O)C2=C(C1)N(c1ccc(F)cc1)C(N)=C(C#N)C2c1cccs1 (centres unmarked),4.89%
4,COc1ccc(C(=O)CN2C(=O)NC(C)(c3ccccc3)C2=O)cc1OC (centres unmarked),3.32%
5,CCOc1ccc(C(=O)N2CCCC2)cc1,10.9%
6,OC(COC(c1ccc(F)cc1)c1ccc(F)cc1)CN1CCc2ccccc2C1 (centres unmarked),-9.74%
7,O=C(CN1CCN(CC(=O)Nc2ccc3c(c2)OCO3)CC1)Nc1ccc(F)cc1,-83.5%
8,COc1ccc(C2NN=C(c3ccc(C)cc3)S2)cc1OC (centres unmarked),16.1%
9,COc1ccc(NC(=O)CN2CCN(S(=O)(=O)c3ccc(Cl)cc3)CC2)cc1,-64.1%
10,CCn1cc(CCCC(=O)NCc2ccc(OC)cc2)c2ccccc21,15.1%
11,COC(=O)c1ccc(NC(=S)NC(=O)c2cc(-c3ccccc3)nc3ccccc23)cc1,9.36%
12,COc1ccc(NC(=O)CCCn2cc([N+](=O)[O-])cn2)cc1,1.91%
13,CC(C)(C)C(=O)N1NC(=Nc2ccccc2)SC1(C)C,7.38%
14,COC(=O)CCNC(=O)Cc1c(C)n(C(=O)c2ccc(Cl)cc2)c2ccc(OC)cc12,8.1%
15,O=C1NC(c2ccc3c(c2)OCO3)Oc2ccccc21 (centres unmarked),7.7%
16,O=[N+]([O-])c1cccc2c(N3CCCC3)ccnc12,-84.4%
17,c1csc(Cn2nnnc2CN2CCN(c3nc4ccccc4s3)CC2)c1,-7.1%
18,COCCCn1c(=NC(=O)c2ccncc2)c(C#N)cc2c(=O)n3cccc(C)c3nc21,-53.3%
19,CCN(CC)CCNC(=O)c1sc2nc(-c3ccccc3)cn2c1C,-31.8%
20,COC(=O)c1[nH]c2ccc(Br)cc2c1NC(=O)CN1CCCCC1CCO (centres unmarked),5.4%
21,Cc1ccc(Cn2c(=N)c(C#N)cc3c(=O)n4cccc(C)c4nc32)cc1,-2.14%
22,O=[N+]([O-])c1cccc2c(N3CCOCC3)ccnc12,10%

row,Structure (SMILES),"hERG current change (%, negative = inhibition) at 1uM"
1,COc1ccc(C2SCC(=O)N2CCc2ccc(OC)c(OC)c2)cc1 (centres unmarked),-1.68%
2,O=C(/C=C/c1ccccc1)N1CCN(C(=O)c2ccco2)CC1,-13.1%
3,CCOC(=O)C1(CCOc2ccccc2)CCN(Cc2cccc3c2OCO3)CC1,-7.1%
4,Cc1ccc(SCCOCCN2CCc3ccccc3C2)cc1,-6.57%
5,O=C(NCCc1ccccc1)C1CCC(=O)N(Cc2ccc(Cl)cc2)C1 (centres unmarked),5.85%
6,COc1cccc(N2CCc3c(C)nc4ccc(Cl)cc4c32)c1,-48.5%
7,Cc1cc(C)cc(NC(=O)C(OC(=O)c2cccs2)c2ccccc2)c1 (centres unmarked),16.7%
8,COc1cc2[nH]c3ccccc3c2cc1C,10.5%
9,Cc1ccc(NC(=O)N2CCN(C/C=C/c3ccccc3)CC2)cc1,-10.7%
10,O=C(NCc1ccccc1)/C(=C/c1ccc([N+](=O)[O-])cc1)NC(=O)c1ccco1,-31%
11,CCCCC(C(=O)O)C(C)CC(=O)Nc1cccc(C(=O)O)c1 (centres unmarked),3.02%
12,NC(=O)C1(N2CCCCC2)CCN(CC(=O)Nc2cc(Cl)ccc2Cl)CC1,-55.3%
13,COC(=O)c1cc(S(=O)(=O)NCC2CCN(Cc3cccc(Cl)c3)CC2)c[nH]1,5.82%
14,O=c1c2cn[nH]c2[nH]c(=S)n1-c1ccccc1,14.3%
15,CN(C)CCNc1nc2sc3c(c2c(=O)n1-c1ccc(F)cc1)CCCCC3,6.73%
16,Cc1cc(SCC(=O)N/N=C/c2ccc(O)cc2O)c(C)cc1Br,8.67%
17,c1coc(CNc2ncnc3sc4c(c23)CCCCC4)c1,-16%
18,CC1CCN(CCCNC(=O)c2ccc(CSCc3cccc(Cl)c3)o2)CC1,-62.4%
19,COc1ccc(C(=O)NC2CCC(O)CC2)cc1S(=O)(=O)NCc1ccc(Cl)cc1 (centres unmarked),-0.258%
20,CCOc1ccc(Nc2nc(N)nc(CCl)n2)cc1,7.02%
21,Brc1ccc(CN2C3=NCCCN3c3ccccc32)cc1.Cl,-55.6%
22,CC1(c2ccccc2)CC(C)(C)N2C(=O)C3(C(C#N)=C(N)Oc4cc(O)ccc43)c3cccc1c32 (centres unmarked),6.18%

row,Structure (SMILES),"hERG current change (%, negative = inhibition) at 1uM"
1,COc1ccc(C(=O)N(C)C2CCCN(Cc3ccccc3F)C2)cc1OC (centres unmarked),10.2%
2,COP(=O)(CC(=O)c1ccccc1)CC(=O)c1ccccc1,8.51%
3,O=c1c(Cl)c(NCc2ccco2)cnn1C12CC3CC(CC(C3)C1)C2,4.54%
4,CC(C)(C)NC(=O)C1Cc2ccccc2CN1S(=O)(=O)c1ccc(F)cc1 (centres unmarked),3.91%
5,C#CC(CO)N(CCN(Cc1ccccc1)C(C#C)CO)Cc1ccccc1 (centres unmarked),9.58%
6,CCn1c(SCC(=O)Nc2ccc(C(C)=O)cc2)nc2nc3c(cc2c1=O)COC(C)(C)C3,14.1%
7,Br.COC(=O)CN1C2=NCCCN2c2ccccc21,-3.47%
8,O=C(NCCN1CCN(C(=O)c2ccc(Br)cc2)CC1)c1ccc(Br)cc1,-63.5%
9,CCOc1ccccc1N1CCN(CC(O)COCc2cccs2)CC1 (centres unmarked),-1.54%
10,CCN1CCCC1CN(Cc1cc2ccc(C)cc2[nH]c1=O)C(=S)Nc1ccc(OC)cc1 (centres unmarked),21.4%
11,CCCCc1cc(=O)oc2c(C)c(OCC(=O)NCCN3CCOCC3)ccc12,-77.1%
12,Cc1ccccc1-n1nnnc1SCC(=O)NCC1(N2CCOCC2)CCCCC1,6.3%
13,CN1CCN(CCCN(Cc2ccco2)C(=S)Nc2ccc(Cl)cc2)CC1,-53.8%
14,CCOC(=O)CCNC(=O)N1CCCC(CNS(=O)(=O)Cc2ccccc2)C1 (centres unmarked),8.76%
15,COc1cc(/C=C2/SC(=S)N(CC(=O)O)C2=O)ccc1OC(=O)c1ccco1,7.62%
16,O=C(Nc1cc(Cl)cc(Cl)c1)c1cnn2cccnc12,16.2%
17,COc1cccc(CNC(=O)C2CCN(S(=O)(=O)c3ccc4c(c3)CCC(=O)N4)CC2)c1,17.5%
18,Cc1coc2cc3oc(=O)c(CC(=O)N4C[C@H]5C[C@@H](C4)c4cccc(=O)n4C5)c(C)c3cc12,4%
19,COc1ccc(/[N+]([O-])=C/c2ccoc2)cc1,14%
20,CSc1nnc2c3cc(F)ccc3n(Cc3ccccc3)c2n1,7.64%
